Test in all cases: DAPPL (digital affinity profiling via proximity ligation, sequencing); 10 mM Tris-HCl pH 7.5, 50 mM NaCl, 1 mM DTT, 4% glycerol, room temperature, 30 min; GST-TFs on glutathione beads, 16-mer random dsDNA library, 0.1% formaldehyde crosslink after washing; high values mean tight binding
One test addresses T1, FEV (Homo sapiens, UniProt Q99581 1-238).
T1 sequence: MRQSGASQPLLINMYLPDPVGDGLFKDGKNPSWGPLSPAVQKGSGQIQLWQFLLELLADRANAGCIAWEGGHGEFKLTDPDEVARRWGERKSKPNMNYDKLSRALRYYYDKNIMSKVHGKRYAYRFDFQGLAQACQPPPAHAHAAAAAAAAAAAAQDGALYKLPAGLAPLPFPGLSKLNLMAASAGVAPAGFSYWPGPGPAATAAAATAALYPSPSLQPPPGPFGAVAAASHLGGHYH
The conditions noted are these: protein: recombinant; tags: N-terminal GST; dsDNA, one strand shown. The essentials:
(§1)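 Human transcription factors were made in yeast as GST fusions, captured on glutathione beads and barcoded with DNA. With a tag-only sample included, the pool was incubated with 200 nmole of a random double-stranded 16-mer DNA library in Tris/NaCl/DTT/glycerol buffer at room temperature for 30 min, then crosslinked with 0.1% formaldehyde after washing, ligated by proximity, amplified and sequenced. For binding signal, each hexamer's read frequency for a factor is divided by its frequency for the tag-only sample.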

Another test concerns the target ETV5 (Homo sapiens, UniProt P41161 1-510). The conditions noted are these: protein: recombinant; tags: N-terminal GST; dsDNA, one strand shown. A digest of the protocol: as §1
For the next test, the target named is HSF1 (Homo sapiens, UniProt Q00613 1-529). The following applies: protein: recombinant; tags: N-terminal GST; chain copies: 3; dsDNA, one strand shown. A digest of the protocol: as §1
A further test has as its target T2, SPIC (Homo sapiens, UniProt Q8N5J4 1-248).
T2 sequence: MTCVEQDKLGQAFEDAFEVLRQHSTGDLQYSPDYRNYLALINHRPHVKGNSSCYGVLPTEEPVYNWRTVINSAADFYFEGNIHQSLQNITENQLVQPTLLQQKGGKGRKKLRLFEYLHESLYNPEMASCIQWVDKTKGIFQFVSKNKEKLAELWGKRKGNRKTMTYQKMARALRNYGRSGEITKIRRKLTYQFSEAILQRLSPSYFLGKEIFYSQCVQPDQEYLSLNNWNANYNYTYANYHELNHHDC
The conditions noted are these: protein: recombinant; tags: N-terminal GST; dsDNA, one strand shown. The essentials: as §1

The target of another test is ELF4 (Homo sapiens, UniProt Q99607 1-663). The following applies: protein: recombinant; tags: N-terminal GST; dsDNA, one strand shown. The essentials: as §1
The next test has as its target T3, ELK4 (Homo sapiens, UniProt P28324-2 1-405).
T3 sequence: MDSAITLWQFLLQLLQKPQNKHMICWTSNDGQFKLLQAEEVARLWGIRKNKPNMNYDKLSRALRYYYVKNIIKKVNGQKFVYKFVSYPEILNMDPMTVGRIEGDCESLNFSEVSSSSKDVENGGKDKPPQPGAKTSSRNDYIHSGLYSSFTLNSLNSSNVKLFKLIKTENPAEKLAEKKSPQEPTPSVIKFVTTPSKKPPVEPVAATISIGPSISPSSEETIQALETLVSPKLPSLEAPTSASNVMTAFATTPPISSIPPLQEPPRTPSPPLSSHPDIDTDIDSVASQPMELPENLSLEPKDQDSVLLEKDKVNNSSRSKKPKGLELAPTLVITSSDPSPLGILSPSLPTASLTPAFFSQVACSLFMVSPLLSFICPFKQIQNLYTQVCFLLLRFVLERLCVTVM
The conditions noted are these: protein: recombinant; tags: N-terminal GST; dsDNA, one strand shown. A digest of the protocol: as §1

Another test deals with T4, ETV2 (Homo sapiens, UniProt O00321 1-342).
T4 sequence: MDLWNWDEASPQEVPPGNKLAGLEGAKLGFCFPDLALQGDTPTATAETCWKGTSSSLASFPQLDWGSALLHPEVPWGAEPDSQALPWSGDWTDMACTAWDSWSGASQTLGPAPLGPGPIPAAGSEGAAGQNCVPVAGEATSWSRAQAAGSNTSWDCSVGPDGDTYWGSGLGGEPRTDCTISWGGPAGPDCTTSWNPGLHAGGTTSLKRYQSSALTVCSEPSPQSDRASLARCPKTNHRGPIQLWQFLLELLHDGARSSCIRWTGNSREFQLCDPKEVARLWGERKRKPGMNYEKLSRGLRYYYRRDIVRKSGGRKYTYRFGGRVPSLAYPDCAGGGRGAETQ
The following applies: protein: recombinant; tags: N-terminal GST; dsDNA, one strand shown. A digest of the protocol:
as §1

The next test addresses T5, ELF3 (Homo sapiens, UniProt P78545 1-371).
T5 sequence: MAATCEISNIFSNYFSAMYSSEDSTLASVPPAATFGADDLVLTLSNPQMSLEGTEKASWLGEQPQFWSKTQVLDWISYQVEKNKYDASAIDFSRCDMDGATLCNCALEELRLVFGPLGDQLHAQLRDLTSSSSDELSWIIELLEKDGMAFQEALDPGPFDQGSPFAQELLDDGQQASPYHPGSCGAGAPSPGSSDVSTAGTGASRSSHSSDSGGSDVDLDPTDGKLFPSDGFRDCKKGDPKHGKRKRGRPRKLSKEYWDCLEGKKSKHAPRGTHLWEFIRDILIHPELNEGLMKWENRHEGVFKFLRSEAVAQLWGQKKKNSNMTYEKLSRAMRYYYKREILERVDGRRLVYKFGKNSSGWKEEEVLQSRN
The conditions noted are these: protein: recombinant; tags: N-terminal GST; dsDNA, one strand shown. A digest of the protocol:
as §1

Another test has as its target CRX (Homo sapiens, UniProt O43186 1-299). The following applies: protein: recombinant; tags: N-terminal GST; dsDNA, one strand shown. A digest of the protocol: as §1
The next test deals with ETV1 (Homo sapiens, UniProt P50549 1-477). The conditions noted are these: protein: recombinant; tags: N-terminal GST; dsDNA, one strand shown. A digest of the protocol: as §1
The target of a further test is T6, ERF (Homo sapiens, UniProt P50548 1-548).
T6 sequence: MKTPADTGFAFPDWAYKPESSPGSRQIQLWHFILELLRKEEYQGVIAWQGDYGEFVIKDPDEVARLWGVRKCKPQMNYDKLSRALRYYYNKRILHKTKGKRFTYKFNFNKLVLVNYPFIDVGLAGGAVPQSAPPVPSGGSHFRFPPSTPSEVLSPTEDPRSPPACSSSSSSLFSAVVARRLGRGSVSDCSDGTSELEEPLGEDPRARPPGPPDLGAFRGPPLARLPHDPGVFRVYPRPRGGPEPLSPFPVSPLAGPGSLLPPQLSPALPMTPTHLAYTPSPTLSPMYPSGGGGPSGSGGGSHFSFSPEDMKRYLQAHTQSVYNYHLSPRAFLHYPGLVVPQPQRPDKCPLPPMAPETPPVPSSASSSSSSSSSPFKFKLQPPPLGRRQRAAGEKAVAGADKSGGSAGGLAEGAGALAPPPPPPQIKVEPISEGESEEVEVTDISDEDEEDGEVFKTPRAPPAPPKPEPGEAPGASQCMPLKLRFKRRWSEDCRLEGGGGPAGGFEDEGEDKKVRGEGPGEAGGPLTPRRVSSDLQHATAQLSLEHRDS
The following applies: protein: recombinant; tags: N-terminal GST; dsDNA, one strand shown. A digest of the protocol: as §1

The target of another test is T7, ETV3L (Homo sapiens, UniProt Q6ZN32 1-361).
T7 sequence: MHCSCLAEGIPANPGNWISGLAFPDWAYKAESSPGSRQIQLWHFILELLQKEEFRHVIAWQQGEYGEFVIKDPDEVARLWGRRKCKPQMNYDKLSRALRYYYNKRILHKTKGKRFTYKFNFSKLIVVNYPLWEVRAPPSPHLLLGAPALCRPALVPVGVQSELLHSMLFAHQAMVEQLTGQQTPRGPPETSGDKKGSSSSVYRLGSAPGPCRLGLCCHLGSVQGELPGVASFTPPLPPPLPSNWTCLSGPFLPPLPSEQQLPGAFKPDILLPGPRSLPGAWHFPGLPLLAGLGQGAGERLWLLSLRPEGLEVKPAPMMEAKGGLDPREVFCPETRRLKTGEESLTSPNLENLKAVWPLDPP
The conditions noted are these: protein: recombinant; tags: N-terminal GST; dsDNA, one strand shown. The essentials: as §1

The next test has as its target T8, ETS2 (Homo sapiens, UniProt P15036 1-469).
T8 sequence: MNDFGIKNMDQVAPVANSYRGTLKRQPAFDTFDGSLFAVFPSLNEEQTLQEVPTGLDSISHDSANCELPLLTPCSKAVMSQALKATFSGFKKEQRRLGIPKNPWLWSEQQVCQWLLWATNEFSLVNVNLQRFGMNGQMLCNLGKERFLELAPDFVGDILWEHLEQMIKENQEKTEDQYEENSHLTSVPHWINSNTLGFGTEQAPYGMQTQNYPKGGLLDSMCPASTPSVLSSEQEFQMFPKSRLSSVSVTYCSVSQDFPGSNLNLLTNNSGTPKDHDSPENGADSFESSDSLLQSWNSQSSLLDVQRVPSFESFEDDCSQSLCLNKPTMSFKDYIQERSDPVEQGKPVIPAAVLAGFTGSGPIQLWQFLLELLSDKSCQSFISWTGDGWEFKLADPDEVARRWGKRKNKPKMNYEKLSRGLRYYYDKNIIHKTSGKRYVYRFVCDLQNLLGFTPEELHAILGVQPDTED
The following applies: protein: recombinant; tags: N-terminal GST; dsDNA, one strand shown. The essentials: as §1

The target in the next test is T9, SPDEF (Homo sapiens, UniProt O95238 1-335).
T9 sequence: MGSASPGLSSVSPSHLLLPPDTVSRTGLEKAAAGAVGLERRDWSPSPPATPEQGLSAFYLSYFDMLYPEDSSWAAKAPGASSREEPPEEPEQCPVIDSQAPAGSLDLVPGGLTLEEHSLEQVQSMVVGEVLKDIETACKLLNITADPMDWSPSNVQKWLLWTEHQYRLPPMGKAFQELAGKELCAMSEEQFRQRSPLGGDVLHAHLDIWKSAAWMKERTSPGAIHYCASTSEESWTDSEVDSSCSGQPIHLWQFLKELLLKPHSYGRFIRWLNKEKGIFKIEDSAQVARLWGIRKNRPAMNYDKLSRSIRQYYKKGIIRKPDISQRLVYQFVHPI
The conditions noted are these: protein: recombinant; tags: N-terminal GST; dsDNA, one strand shown. The essentials:
as §1

A further test has as its target T10, ETV7 (Homo sapiens, UniProt Q9Y603 1-341).
T10 sequence: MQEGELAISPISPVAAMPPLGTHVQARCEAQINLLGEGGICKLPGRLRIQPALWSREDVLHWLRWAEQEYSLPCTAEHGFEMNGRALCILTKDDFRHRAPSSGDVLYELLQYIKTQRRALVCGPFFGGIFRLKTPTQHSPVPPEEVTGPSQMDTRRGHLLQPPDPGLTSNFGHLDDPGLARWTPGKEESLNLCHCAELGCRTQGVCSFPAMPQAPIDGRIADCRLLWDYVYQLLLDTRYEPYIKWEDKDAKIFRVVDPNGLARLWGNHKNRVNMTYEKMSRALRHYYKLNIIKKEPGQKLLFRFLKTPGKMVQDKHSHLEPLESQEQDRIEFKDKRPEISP
The conditions noted are these: protein: recombinant; tags: N-terminal GST; dsDNA, one strand shown. A digest of the protocol: as §1

Another test addresses T11, ELF5 (Homo sapiens, UniProt Q9UKW6-2 1-255).
T11 sequence: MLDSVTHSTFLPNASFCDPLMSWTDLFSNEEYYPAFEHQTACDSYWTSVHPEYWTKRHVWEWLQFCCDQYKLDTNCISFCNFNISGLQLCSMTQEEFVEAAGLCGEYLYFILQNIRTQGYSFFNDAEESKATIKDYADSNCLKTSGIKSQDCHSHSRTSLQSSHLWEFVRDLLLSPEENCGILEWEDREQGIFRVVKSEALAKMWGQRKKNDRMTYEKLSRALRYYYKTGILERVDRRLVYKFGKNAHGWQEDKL
The following applies: protein: recombinant; tags: N-terminal GST; dsDNA, one strand shown. A digest of the protocol: as §1

The target in the next test is T12, ETV3 (Homo sapiens, UniProt P41162-2 1-143).
T12 sequence: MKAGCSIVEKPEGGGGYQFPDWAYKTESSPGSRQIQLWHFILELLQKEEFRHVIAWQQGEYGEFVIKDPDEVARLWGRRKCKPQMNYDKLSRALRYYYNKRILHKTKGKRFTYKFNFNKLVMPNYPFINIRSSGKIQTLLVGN
The following applies: protein: recombinant; tags: N-terminal GST; dsDNA, one strand shown. A digest of the protocol: as §1

A further test addresses ETV6 (Homo sapiens, UniProt P41212 1-452). The conditions noted are these: protein: recombinant; tags: N-terminal GST; dsDNA, one strand shown. A digest of the protocol:
as §1

CRX, sequence (O43186 whole entry): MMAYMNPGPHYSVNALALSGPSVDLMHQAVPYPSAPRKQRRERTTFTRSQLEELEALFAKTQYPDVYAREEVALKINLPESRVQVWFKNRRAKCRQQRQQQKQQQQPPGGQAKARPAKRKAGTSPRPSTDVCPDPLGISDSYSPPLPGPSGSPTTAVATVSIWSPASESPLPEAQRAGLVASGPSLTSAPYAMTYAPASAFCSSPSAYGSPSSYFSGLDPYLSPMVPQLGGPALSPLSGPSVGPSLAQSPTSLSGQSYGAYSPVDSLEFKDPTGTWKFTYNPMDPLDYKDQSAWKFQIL
ETV6, sequence (P41212 whole entry): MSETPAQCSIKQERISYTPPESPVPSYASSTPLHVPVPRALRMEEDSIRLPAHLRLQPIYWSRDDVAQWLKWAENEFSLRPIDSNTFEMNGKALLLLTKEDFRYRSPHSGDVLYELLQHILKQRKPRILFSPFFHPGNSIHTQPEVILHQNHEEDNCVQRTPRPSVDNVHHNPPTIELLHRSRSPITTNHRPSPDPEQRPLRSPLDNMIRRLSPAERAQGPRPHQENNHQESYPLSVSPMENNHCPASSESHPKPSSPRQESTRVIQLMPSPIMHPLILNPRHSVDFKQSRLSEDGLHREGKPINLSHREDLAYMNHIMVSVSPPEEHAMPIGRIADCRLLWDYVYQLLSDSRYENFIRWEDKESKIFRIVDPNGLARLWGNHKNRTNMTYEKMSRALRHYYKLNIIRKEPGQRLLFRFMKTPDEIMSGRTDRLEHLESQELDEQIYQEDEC
HSF1, sequence (Q00613 whole entry): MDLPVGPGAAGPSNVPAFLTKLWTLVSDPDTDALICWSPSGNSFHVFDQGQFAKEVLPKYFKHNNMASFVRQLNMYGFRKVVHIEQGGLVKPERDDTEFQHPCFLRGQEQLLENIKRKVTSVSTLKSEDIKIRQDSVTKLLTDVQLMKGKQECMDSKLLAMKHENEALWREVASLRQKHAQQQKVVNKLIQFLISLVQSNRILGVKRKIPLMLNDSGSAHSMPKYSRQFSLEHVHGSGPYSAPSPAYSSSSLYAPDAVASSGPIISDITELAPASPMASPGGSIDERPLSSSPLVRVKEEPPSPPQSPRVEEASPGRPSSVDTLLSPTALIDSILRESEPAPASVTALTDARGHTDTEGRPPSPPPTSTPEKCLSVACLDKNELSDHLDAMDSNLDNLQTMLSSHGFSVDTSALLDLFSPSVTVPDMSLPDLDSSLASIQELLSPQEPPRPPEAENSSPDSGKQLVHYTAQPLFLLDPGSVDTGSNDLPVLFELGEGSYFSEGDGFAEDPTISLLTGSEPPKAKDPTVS
ELF4, sequence (Q99607 whole entry): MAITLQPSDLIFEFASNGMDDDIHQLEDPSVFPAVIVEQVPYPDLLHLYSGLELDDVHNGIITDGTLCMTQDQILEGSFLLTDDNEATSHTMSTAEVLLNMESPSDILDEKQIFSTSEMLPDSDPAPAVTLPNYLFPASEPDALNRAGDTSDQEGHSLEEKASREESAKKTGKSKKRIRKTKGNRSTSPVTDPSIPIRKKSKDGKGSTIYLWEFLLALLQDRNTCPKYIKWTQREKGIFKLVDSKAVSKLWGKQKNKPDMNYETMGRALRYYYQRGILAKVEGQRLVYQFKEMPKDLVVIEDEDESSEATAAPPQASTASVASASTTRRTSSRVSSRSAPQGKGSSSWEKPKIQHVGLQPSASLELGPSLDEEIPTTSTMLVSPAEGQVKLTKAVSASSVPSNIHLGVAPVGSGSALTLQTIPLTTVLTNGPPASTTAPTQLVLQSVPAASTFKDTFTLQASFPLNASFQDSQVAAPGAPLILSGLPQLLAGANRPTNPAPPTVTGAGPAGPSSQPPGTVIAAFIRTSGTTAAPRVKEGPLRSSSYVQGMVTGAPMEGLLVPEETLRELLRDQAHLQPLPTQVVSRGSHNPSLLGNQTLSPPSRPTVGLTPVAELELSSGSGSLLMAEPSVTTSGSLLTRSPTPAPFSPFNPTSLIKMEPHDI
ETV1, sequence (P50549 whole entry): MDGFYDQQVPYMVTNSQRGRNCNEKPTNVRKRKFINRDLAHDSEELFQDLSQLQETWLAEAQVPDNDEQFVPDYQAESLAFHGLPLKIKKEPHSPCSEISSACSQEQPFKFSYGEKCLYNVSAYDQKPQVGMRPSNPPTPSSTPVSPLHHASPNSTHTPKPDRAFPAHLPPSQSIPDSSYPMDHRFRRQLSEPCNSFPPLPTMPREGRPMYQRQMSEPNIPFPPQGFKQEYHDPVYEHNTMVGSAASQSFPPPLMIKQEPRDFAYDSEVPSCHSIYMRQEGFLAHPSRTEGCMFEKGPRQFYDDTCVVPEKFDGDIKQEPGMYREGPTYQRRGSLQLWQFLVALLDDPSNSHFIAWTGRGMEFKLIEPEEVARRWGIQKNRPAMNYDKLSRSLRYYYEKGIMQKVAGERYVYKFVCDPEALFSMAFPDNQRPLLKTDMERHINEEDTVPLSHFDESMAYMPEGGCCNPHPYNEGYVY
ETV5, sequence (P41161 whole entry): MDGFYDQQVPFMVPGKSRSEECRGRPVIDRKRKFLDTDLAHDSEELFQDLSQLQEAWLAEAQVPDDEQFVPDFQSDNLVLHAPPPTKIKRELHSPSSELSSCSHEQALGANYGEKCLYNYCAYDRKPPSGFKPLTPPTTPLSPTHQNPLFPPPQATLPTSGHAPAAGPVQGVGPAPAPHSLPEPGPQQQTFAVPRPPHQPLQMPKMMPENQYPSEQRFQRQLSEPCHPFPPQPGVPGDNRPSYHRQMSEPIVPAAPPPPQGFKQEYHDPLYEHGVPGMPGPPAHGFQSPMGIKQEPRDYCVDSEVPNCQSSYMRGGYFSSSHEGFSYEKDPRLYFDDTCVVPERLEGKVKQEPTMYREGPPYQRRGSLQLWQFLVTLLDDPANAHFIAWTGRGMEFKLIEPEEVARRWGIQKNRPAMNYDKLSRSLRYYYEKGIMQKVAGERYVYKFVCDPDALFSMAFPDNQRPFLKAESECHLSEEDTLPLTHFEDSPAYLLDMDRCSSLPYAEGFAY

As for TATGGA, the binding signal in the test with FEV is 1.05 fold enrichment (6-mer frequency, TF over GST control); with ETV5, 1.12 fold enrichment (6-mer frequency, TF over GST control); in the test with HSF1, 1.33 fold enrichment (6-mer frequency, TF over GST control); with SPIC it was 1.14 fold enrichment (6-mer frequency, TF over GST control); with ELF4, 1.07 fold enrichment (6-mer frequency, TF over GST control); in the test with ELK4, 1 fold enrichment (6-mer frequency, TF over GST control). Also, the binding signal in the test with ETV2 was 1.25 fold enrichment (6-mer frequency, TF over GST control); with ELF3, 1.15 fold enrichment (6-mer frequency, TF over GST control); in the test with CRX, 1.4 fold enrichment (6-mer frequency, TF over GST control); with ETV1, 1.12 fold enrichment (6-mer frequency, TF over GST control); with ERF, 1.16 fold enrichment (6-mer frequency, TF over GST control); with ETV3L, 1.13 fold enrichment (6-mer frequency, TF over GST control). For the same sequence, the binding signal with ETS2 is 1.12 fold enrichment (6-mer frequency, TF over GST control); with SPDEF, 1.18 fold enrichment (6-mer frequency, TF over GST control); in the test with ETV7 it was 1.26 fold enrichment (6-mer frequency, TF over GST control); in the test with ELF5 it was 1.08 fold enrichment (6-mer frequency, TF over GST control); in the test with ETV3 it was 1.22 fold enrichment (6-mer frequency, TF over GST control); in the test with ETV6 it was 1.05 fold enrichment (6-mer frequency, TF over GST control).

For the origin of these results see publication PMC7862700, “An all-to-all approach to the identification of sequence-specific readers for epigenetic DNA modifications on cytosine”.
